Biological target: Neurogenic locus notch homolog protein 3 (Homo sapiens) (UniProt Q9UM47)
Test: NOTCH3 binders on small-molecule microarray, primary screen, biochemical, 635/667 nm fluorescence (AID 1096)
Conditions: NOTCH3 binding, 635 nm fluorescence, higher = more signal

Chain of Neurogenic locus notch homolog protein 3 (Homo sapiens) (Q9UM47 whole entry, looked up): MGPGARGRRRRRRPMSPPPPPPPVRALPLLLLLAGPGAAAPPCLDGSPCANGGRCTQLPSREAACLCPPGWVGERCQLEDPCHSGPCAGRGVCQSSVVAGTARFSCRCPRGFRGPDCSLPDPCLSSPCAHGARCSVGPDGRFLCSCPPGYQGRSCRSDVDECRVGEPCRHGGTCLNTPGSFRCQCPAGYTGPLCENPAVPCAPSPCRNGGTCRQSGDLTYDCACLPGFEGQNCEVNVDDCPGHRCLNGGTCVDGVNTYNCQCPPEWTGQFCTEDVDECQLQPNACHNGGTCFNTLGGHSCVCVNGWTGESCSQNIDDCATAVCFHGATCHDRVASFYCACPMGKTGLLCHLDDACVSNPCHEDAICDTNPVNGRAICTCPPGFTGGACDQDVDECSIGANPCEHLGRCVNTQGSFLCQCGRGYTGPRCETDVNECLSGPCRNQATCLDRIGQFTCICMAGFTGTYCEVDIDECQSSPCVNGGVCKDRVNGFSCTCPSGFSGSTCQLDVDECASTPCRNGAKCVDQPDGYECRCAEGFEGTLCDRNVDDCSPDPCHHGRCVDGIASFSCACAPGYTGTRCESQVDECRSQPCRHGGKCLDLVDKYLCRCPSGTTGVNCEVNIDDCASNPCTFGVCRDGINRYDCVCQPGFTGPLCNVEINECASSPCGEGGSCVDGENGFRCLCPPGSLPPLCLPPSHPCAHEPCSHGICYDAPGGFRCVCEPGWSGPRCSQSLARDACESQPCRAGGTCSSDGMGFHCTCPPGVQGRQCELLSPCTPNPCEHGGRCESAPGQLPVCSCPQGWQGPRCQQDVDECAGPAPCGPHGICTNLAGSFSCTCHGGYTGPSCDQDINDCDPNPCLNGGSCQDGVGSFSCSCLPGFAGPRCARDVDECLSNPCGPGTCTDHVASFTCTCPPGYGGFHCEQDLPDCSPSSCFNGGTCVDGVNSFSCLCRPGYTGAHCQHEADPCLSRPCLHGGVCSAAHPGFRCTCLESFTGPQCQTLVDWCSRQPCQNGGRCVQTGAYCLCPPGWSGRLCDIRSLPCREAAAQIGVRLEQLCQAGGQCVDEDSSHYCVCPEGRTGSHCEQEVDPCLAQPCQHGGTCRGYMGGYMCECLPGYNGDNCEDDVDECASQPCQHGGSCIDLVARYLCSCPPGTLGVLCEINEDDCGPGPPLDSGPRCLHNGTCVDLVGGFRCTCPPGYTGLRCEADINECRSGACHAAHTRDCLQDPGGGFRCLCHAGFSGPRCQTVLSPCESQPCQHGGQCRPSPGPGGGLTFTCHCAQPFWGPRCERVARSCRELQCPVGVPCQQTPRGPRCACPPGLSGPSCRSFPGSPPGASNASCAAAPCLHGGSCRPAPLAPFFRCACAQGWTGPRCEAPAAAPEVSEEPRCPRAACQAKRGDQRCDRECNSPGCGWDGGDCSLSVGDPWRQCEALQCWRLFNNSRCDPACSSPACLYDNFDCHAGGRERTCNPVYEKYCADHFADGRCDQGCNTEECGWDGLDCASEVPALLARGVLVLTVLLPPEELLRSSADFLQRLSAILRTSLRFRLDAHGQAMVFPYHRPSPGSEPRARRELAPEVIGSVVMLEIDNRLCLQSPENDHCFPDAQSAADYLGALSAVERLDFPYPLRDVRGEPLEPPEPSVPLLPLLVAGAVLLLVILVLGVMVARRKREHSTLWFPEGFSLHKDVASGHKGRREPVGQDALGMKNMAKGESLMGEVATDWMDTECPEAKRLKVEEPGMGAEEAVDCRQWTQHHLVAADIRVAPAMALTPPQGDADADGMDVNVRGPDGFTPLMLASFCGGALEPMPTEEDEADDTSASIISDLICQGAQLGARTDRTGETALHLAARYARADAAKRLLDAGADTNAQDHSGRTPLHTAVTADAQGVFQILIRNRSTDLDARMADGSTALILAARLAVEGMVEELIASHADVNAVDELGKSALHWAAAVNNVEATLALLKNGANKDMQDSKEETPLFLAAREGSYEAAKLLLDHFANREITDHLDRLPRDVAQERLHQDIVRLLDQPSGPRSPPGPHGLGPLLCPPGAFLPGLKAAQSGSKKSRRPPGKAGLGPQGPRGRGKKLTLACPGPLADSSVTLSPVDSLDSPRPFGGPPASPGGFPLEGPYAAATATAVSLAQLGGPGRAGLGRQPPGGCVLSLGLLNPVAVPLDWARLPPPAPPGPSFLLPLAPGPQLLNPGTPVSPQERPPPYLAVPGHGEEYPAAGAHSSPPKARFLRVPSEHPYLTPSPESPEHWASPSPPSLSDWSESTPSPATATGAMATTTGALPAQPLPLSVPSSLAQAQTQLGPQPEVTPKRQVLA

| SMILES | composite z-score |
| --- | --- |
| O=C1C[C@@](C(=O)O)(c2ccc([N+](=O)[O-])cc2)[C@@H](c2ccc(CO)cc2)N1CC12CC3CC(CC(C3)C1)C2 | 0.857 |
| Cc1ccc(S[C@]2(C(=O)O)CC(=O)N(Cc3ccccc3C(F)(F)F)[C@@H]2c2ccc(CO)cc2)cc1 | -1.34 |
| COC(=O)c1ccc(OC)c(/C=C\CC(CCc2ccccc2)OC(C)=O)c1 (stereo unspecified) | -0.255 |
| C#CCNS(=O)(=O)N(C)C | 0.579 |
| O=C1CSC(c2cccc([N+](=O)[O-])c2)N1c1ccccc1 (stereo unspecified) | 0.201 |
| CCN(CC)c1ccc(N2CC=CC34O[C@@H]5/C=C\CCCOC(=O)C5[C@H]3C(=O)N(CCCCCO)[C@@H]4C2=O)cc1 (stereo partly specified) | -0.404 |
| OCc1ccc(-c2cc[n+](Cc3cccc(OC(F)(F)F)c3)cc2)cc1 | 1.05 |
| COCC1=C([C@H](O)CCc2ccccc2)[C@H](CO)[C@@H]2C(=O)N(C)C(=O)[C@@H]2C1 | -0.351 |
| COC(=O)[C@@]1(Cc2ccc(F)cc2)[C@H]2c3cc(C(=O)N(C)C)n(Cc4ccc(C)c(F)c4F)c3C[C@H]2CN1C(=O)c1ccccc1 | 0.876 |
| CCOC(=O)C[C@H]1[C@H](OC(=O)c2ccc(C(=O)c3ccccc3)cc2)[C@@H](NC(=O)C2CCCCC2)c2cc(OCCCO)ccc2N1C(=O)Cc1ccc(OC)cc1 | 0.88 |
| CCCN1C(=O)[C@@]2(Cc3ccccc3)N=C(c3ccc(OCCCO)cc3)O[C@H]2c2ccccc21 | 1.05 |
| O=C1C2C=CC(C(O)c3ccccn3)N(Nc3ccccc3)C2C(=O)N1c1ccccc1 (stereo unspecified) | -0.254 |
| COc1cc(C(O)C2C=CC3C(=O)N(C)C(=O)C3N2NC(=O)OC(C)(C)C)cc(OC)c1OC (stereo unspecified) | 0.697 |
| COCC(=C=CC[C@@H](O)c1ccccc1OCCO)C[C@@H](O)c1ccccn1 | 0.88 |
| C[N+](C)(C)CCCC[C@@H]1NC(=O)[C@@H]2C[C@H](C(=O)O)[C@H](c3cccc(OCCO)c3)N2C1=O | -0.78 |
| C=CCC(OC(C)=O)[C@@H]1[C@@H](N(Cc2ccc(-c3cccc(C(F)(F)F)c3)o2)C(=O)c2cccc3ccccc23)c2cc(OCCCO)ccc2N1C(=O)c1ccc(-c2ccccc2)cc1 (stereo partly specified) | -0.358 |
| COCCCNC(=O)[C@@]1(C)c2ccccc2C(=O)N(c2ccc(C)cn2)[C@H]1c1ccc(CO)cc1 | -0.99 |
| COCCCNC(=O)[C@@]1(Cc2ccccc2CN=[N+]=[N-])N=C(c2ccc(OCCCO)cc2)O[C@H]1c1ccccc1N=[N+]=[N-] | 0.671 |

| SMILES | composite z-score |
| --- | --- |
| CC1(C)[C@@H]2CC(C(O)C3C=CC4C(=O)N(c5ccccc5)C(=O)C4N3Nc3ccccc3F)=C[C@@H]1C2 (stereo partly specified) | 1.06 |
| CCOC(=O)C[C@H]1[C@H](OC(=O)Cc2ccc3c(c2)OCO3)[C@@H](NC(=O)c2ccccc2)c2cc(OCCCO)ccc2N1C(=O)c1ccc2ccccc2n1 | 0.0199 |
| C=CC[C@]1(C(=O)NCC(O)CO)N=C(c2ccc(OCCCO)cc2)O[C@H]1c1ccccc1N=[N+]=[N-] (stereo partly specified) | -0.0588 |
| C=C(COC)C(=O)CC[C@H](OC(=O)c1ccccc1-c1ccccc1C(=O)O)c1ccc(OCCO)cc1 | 0.615 |
| COC(=O)[C@@]1(Cc2ccc(OC)cc2)[C@H]2c3cc(C(=O)N(C)C)n(Cc4cc(F)c(F)c(F)c4)c3C[C@H]2CN1C(=O)c1ccccc1 | 1.04 |
| C=CCC(OC(C)=O)[C@@H]1[C@@H](N(Cc2ccc(-c3ccccc3)cc2)C(=O)Cc2ccc(OC)cc2)c2cc(OCCCO)ccc2N1C(=O)c1ccc(-c2ccccc2)cc1 (stereo partly specified) | -0.255 |
| COc1ccc(CCNC(=O)[C@@H]2c3ccccc3C(=O)N(Cc3ccccc3)[C@H]2c2ccc(CO)cc2)cc1 | 0.233 |
| COC(=O)C(CC#Cc1ccc2c(c1)[C@]1(C(=O)N2)[C@H](c2ccccc2OCCO)N2[C@H](c3ccccc3)[C@H](c3ccccc3)OC(=O)[C@H]2[C@@H]1C(=O)Nc1nc2ccccc2s1)C(=O)OC | 1.15 |
| COc1cc2c(cc1OC)CN(C(=O)[C@@H]1[C@H]3C(=O)O[C@H](c4ccccc4)[C@H](c4ccccc4)N3[C@H](c3ccc(OCCO)cc3)[C@@]13C(=O)Nc1ccc(C#CCCO)cc13)CC2 | 1.08 |
| C[N+](C)(C)CCCCCCNC(=O)[C@H]1C[C@H]2C(=O)N3CCC[C@H]3C(=O)N2[C@H]1c1cccc(OCCO)c1 | 1.08 |
| C=C(C(=O)CC[C@H](OC(=O)c1cccnc1)c1ccc(OCCO)cc1)C(C)C | 0.717 |
| C=C(COC)C(=O)CC[C@H](OC(=O)c1ccccc1-c1ccccc1C(=O)O)c1ccc(CO)o1 | 0.391 |
| COC(=O)[C@@]1(Cc2ccccc2)[C@H]2c3cc(C(=O)N4CCCC4)n(Cc4ccc(OC(F)(F)F)cc4)c3C[C@H]2CN1C(=O)c1ccccc1 | 1.04 |
| CO[C@H]1O[C@H](CO)[C@@H](OC(=O)c2ccc(Br)cc2)[C@@H]2OC(=O)[C@H](Cc3cccc(Br)c3)C/C=C/C[C@@H](Cc3cccc(Br)c3)C(=O)O[C@@H]12 | 1.04 |
| Cc1ccc(N2C(=O)c3ccccc3[C@](C)(C(=O)NC(C)C)[C@@H]2c2ccc(CO)cc2)nc1 | -0.572 |
| NC(=O)[C@@H]1[C@H]2C(=O)O[C@H](c3ccccc3)[C@H](c3ccccc3)N2[C@H](c2ccccc2OCCO)[C@@]12C(=O)Nc1ccc(C#CCCO)cc12 | -0.196 |
| O=C1O[C@H](c2ccccc2)[C@H](c2ccccc2)N2[C@H]1[C@@H](C(=O)N1CCN(c3ncccn3)CC1)[C@]1(C(=O)Nc3ccc(C#CCCO)cc31)[C@H]2c1ccc(OCCO)cc1 | 1.1 |
| CCCC=C(CCC)[C@@H](NS(=O)(=O)c1cccc2cccnc12)c1ccc(C(=O)OC)cc1 | 0.542 |
